Source: the antibiotic and cytotoxicity screens of Wong et al. (2023)
In all, about 39,000 compounds went through this assay and about 1,500 (3.8%) were called active. The sample holds actives, similar compounds and a random draw of the others, so the mix is not that of the screen.

test system: HSkMC (human skeletal muscle cells); experiment: cytotoxicity call (relative viability < 0.9); conditions: 10 µM

Structure (SMILES)	cytotoxicity call
CC[C@@H](CO)NC(=O)c1ccc(N)cc1	inactive
COC(=O)c1cccnc1	inactive
C[C@H](CO)N1C[C@H](C)[C@H](CN(C)CC2CC2)OCCCC[C@H](C)Oc2ccc(NC(=O)Nc3ccc(C(F)(F)F)cc3)cc2C1=O	inactive
C[C@@H]1CN([C@@H](C)CO)C(=O)Cc2cc(NC(=O)Nc3ccc(C(F)(F)F)cc3)ccc2O[C@H]1CN(C)Cc1ccc(Oc2ccccc2)cc1	active
COc1ccc(S(=O)(=O)N2C[C@H](O)COC[C@@H]3O[C@@H](CC(=O)N[C@H]4CCN(Cc5ccccc5)C4)CC[C@H]32)cc1	inactive
COc1ccc(CN(C)C[C@@H]2OCCCC[C@H](C)Oc3ccc(NC(=O)Nc4cccc5ccccc45)cc3C(=O)N([C@H](C)CO)C[C@@H]2C)cc1	inactive
Cc1noc(C)c1NC(=O)Nc1ccc2c(c1)CC(=O)N([C@@H](C)CO)C[C@H](C)[C@H](CN(C)S(=O)(=O)c1cn(C)cn1)O2	inactive
NCCNc1cccc2ccccc12	inactive
C[C@H]1CCCCO[C@H](CN(C)C(=O)Nc2ccc(F)cc2)[C@@H](C)CN([C@@H](C)CO)C(=O)c2cc(NS(=O)(=O)c3ccc(F)cc3)ccc2O1	inactive
C[C@H]1CN([C@@H](C)CO)C(=O)c2c(c3ccccc3n2C)-c2ccccc2CO[C@H]1CN(C)C(=O)Nc1ccc(-c2ccccc2)cc1	inactive
O=C(C[C@@H]1C[C@@H]2c3cc(NC(=O)c4ccc5c(c4)OCO5)ccc3O[C@@H]2[C@@H](CO)O1)NCc1ccc(Oc2ccccc2)cc1	active
Cc1ccc(S(=O)(=O)Nc2ccc3c(c2)CC(=O)N([C@@H](C)CO)C[C@@H](C)[C@@H](CN(C)Cc2ccc(Cl)c(Cl)c2)O3)cc1	active
O=C(N[C@@H](c1ccc(-c2ccccc2)cc1)c1cnccn1)C1CCN(CCCOc2ccccc2)CC1	inactive
CC1=CC(=O)c2ccccc2C1=O	inactive
C=CCC[C@H](Cc1ccc(F)cc1)C(=O)OC[C@@H](NC(=O)[C@@H](CC=C)CC(=O)N(CCO)Cc1ccccc1)c1ccccc1	active
C[C@H]1CN([C@@H](C)CO)S(=O)(=O)c2ccc(C#Cc3ccccc3F)cc2O[C@H]1CN(C)C(=O)c1ccc2c(c1)OCO2	inactive
COc1cccc(CNC(=O)c2cc3c(c(-c4cccc(-c5ccc(C#N)cc5)c4)n2)[C@H](CCO)N([S@@](=O)C(C)(C)C)C3)c1	inactive
C[C@H](CO)N1C[C@H](C)[C@H](CN(C)Cc2ccc(C(F)(F)F)cc2)Oc2ccc(NS(=O)(=O)c3ccc(Cl)cc3)cc2CC1=O	active
Cc1noc(C)c1NC(=O)Nc1ccc2c(c1)C(=O)N([C@H](C)CO)C[C@H](C)[C@H](CN(C)Cc1ccncc1)OCCCC[C@@H](C)O2	inactive
C[C@H](CO)N1C[C@H](C)[C@@H](CN(C)S(C)(=O)=O)Oc2ccc(NC(=O)Nc3ccc(F)cc3)cc2CC1=O	inactive
Nc1nc(Cl)nc2c1ncn2[C@@H]1O[C@H](CO)[C@@H](O)[C@H]1O	inactive
COc1cccc(S(=O)(=O)N(C)C[C@H]2Oc3ncc(Br)cc3C(=O)N([C@H](C)CO)C[C@H]2C)c1	inactive
O=C(C[C@@H]1C[C@H]2c3cc(NC(=O)Nc4ccc(C(F)(F)F)cc4)ccc3O[C@H]2[C@H](CO)O1)NCCc1ccccc1	active

Structure (SMILES)	cytotoxicity call
Cc1ccc(S(=O)(=O)Nc2ccc3c(c2)CC(=O)N([C@H](C)CO)C[C@H](C)[C@@H](CN(C)Cc2ccc(-c4ccccc4)cc2)O3)cc1	inactive
C[C@H]1CCCCO[C@@H](CN(C)Cc2ccncc2)[C@@H](C)CN([C@@H](C)CO)C(=O)c2cc(NC(=O)C3CCCCC3)ccc2O1	inactive
C[C@@H]1CN([C@H](C)CO)C(=O)Cc2cc(NC(=O)Nc3ccccc3)ccc2O[C@H]1CN(C)Cc1ccc(Oc2ccccc2)cc1	inactive
O=C(N[C@H]1CC[C@H](CC(=O)N2CCOCC2)O[C@H]1CO)c1ccc2c(c1)OCO2	inactive
COc1ccc(S(=O)(=O)Nc2ccc3c(c2)C(=O)N([C@H](C)CO)C[C@H](C)[C@H](CN(C)S(=O)(=O)c2cn(C)cn2)OCCCC[C@H](C)O3)cc1	inactive
C[C@@H]1CN([C@H](C)CO)C(=O)c2cccc(NC(=O)c3ccc(-c4nccs4)cc3)c2O[C@@H]1CN(C)Cc1ccc(Cl)c(Cl)c1	inactive
CC(C)CC#Cc1ccc2c(c1)O[C@@H](CN(C)C(=O)c1cnccn1)[C@@H](C)CN([C@H](C)CO)S2(=O)=O	inactive
C[C@@H]1CN([C@H](C)CO)C(=O)Cc2cc(NC(=O)Cc3ccccc3)ccc2O[C@H]1CN(C)C(=O)Nc1cccc2ccccc12	inactive
COc1ccc2c3c(n(c2c1)C)[C@@H](CO)N(C[C@]13CCN(CC1)C(=O)c1ccccc1F)C(=O)Nc1ccccc1F	active
C[C@@H]1CN([C@H](C)CO)C(=O)c2cccc(NC(=O)CCCCCC(=O)Nc3ccccc3N)c2O[C@H]1CN(C)CC1CCCCC1	inactive
Nc1ccc(S(N)(=O)=O)cn1	inactive
CN(C)CCCNC(=O)C[C@H]1CC[C@H]2[C@@H](COC[C@@H](O)CN2S(=O)(=O)c2ccc(Cl)cc2)O1	inactive
Cc1c(/C=N/c2ccc(C(C)C)cc2)sc2ccccc12	inactive
COc1ccc(S(=O)(=O)N(C)C[C@H]2Oc3c(NC(=O)NC(C)C)cccc3C(=O)N([C@H](C)CO)C[C@H]2C)cc1	inactive
O=C1Nc2ccc(I)cc2C1=Cc1cc(Br)c(O)c(Br)c1	active
C[C@@H]1CN([C@@H](C)CO)C(=O)Cc2cc(NC(=O)Nc3cccc4ccccc34)ccc2O[C@@H]1CN(C)C(=O)Nc1cccc2ccccc12	inactive
Cc1noc(C)c1S(=O)(=O)Nc1ccc2c(c1)C(=O)N([C@H](C)CO)C[C@H](C)[C@@H](CN(C)C(=O)Nc1cccc3ccccc13)OCCCC[C@H](C)O2	active
C[C@@H]1CCCCO[C@H](CN(C)CC2CC2)[C@H](C)CN([C@H](C)CO)C(=O)c2cc(NC(=O)C3CCCCC3)ccc2O1	inactive
C[C@@H]1CN([C@H](C)CO)C(=O)c2cc(NC(=O)CCCCCC(=O)Nc3ccccc3N)ccc2O[C@H]1CN(C)C(=O)Nc1ccc(F)cc1	inactive
CO[C@@H](CN(C)S(=O)(=O)c1cccc(Cl)c1)[C@@H](C)CN([C@H](C)CO)S(=O)(=O)c1ccc(Cl)cc1	inactive
Cc1noc(C)c1NC(=O)Nc1ccc2c(c1)C(=O)N([C@@H](C)CO)C[C@@H](C)[C@@H](CN(C)CC1CCCCC1)OCCCC[C@H](C)O2	inactive
C[C@H](CO)N1C[C@H](C)[C@@H](CN(C)C(=O)c2cc(Cl)cc(Cl)c2)OCc2ccccc2-c2c(n(C)c3ccccc23)C1=O	active
CCCCOc1cc(C(=O)NCCN(CC)CC)c2ccccc2n1.Cl	inactive

Structure (SMILES)	cytotoxicity call
Cc1noc(C)c1S(=O)(=O)N(C)C[C@@H]1Oc2ccc(NS(=O)(=O)c3ccc(Cl)cc3)cc2C(=O)N([C@H](C)CO)C[C@@H]1C	inactive
COc1ccc(C#Cc2cnc3c(c2)C(=O)N([C@H](C)CO)C[C@H](C)[C@@H](CN(C)C(=O)CC2CC2)O3)cc1	inactive
C=C(CO)C(=O)O[C@H]1C[C@@]2(C)OC(=O)/C(=C/C)[C@]2(O)CC[C@@]2(C)CC(=O)[C@]1(C(=C)C(=O)OC)O2	inactive
C[C@H](CO)N1C[C@H](C)[C@H](CN(C)C(=O)Nc2ccc(F)cc2)Oc2ccc(NC(=O)Cn3cnnn3)cc2C1=O	inactive
COc1ccc(CN(C)C[C@@H]2OCCCC[C@@H](C)Oc3ccc(NS(=O)(=O)c4ccc(OC)cc4)cc3C(=O)N([C@@H](C)CO)C[C@H]2C)cc1	inactive
COc1ccc(NC(=O)Nc2ccc3c(c2)C(=O)N([C@H](C)CO)C[C@@H](C)[C@H](CN(C)Cc2ccc(C(F)(F)F)cc2)O3)cc1	inactive
C[C@@H]1CN([C@@H](C)CO)C(=O)c2cc(C#Cc3ccccc3F)cnc2O[C@H]1CN(C)C(=O)C1CCOCC1	inactive
COc1ccc(NC(=O)Nc2ccc3c(c2)C(=O)N([C@@H](C)CO)C[C@H](C)[C@@H](CN(C)CC2CCCCC2)O3)cc1	inactive
O=C(O)c1cc(F)c2nc(N3[C@@H]4CC[C@H]3C[C@@H](OCc3c(-c5ccccc5OC(F)(F)F)noc3C3CC3)C4)sc2c1	inactive
Cc1noc(C)c1S(=O)(=O)Nc1ccc2c(c1)C(=O)N([C@H](C)CO)C[C@H](C)[C@H](CN(C)Cc1ccc(Cl)c(Cl)c1)OCCCC[C@@H](C)O2	inactive
C[C@@H]1CN([C@H](C)CO)C(=O)c2cccc(NC(=O)Nc3ccccc3)c2O[C@H]1CN(C)Cc1ccc(Oc2ccccc2)cc1	inactive
COc1cc2nc(N3CCN(C(=O)C4CCCO4)CC3)nc(N)c2cc1OC.Cl (configuration not stated)	inactive
O=C(NCC(F)(F)F)[C@@H]1c2ccccc2C(=O)N(CC23CC4CC(CC(C4)C2)C3)[C@H]1c1ccc(CO)cc1	inactive
COCCOC(=O)N1C(=O)[C@@]2(c3cc(C#Cc4ccc(OC)cc4)ccc31)[C@H](c1ccc(OCCO)cc1)N1[C@H](c3ccccc3)[C@H](c3ccccc3)OC(=O)[C@H]1[C@@H]2C(=O)NC[C@H](O)c1ccccc1	inactive
C[C@@H]1CCCCO[C@H](CN(C)Cc2ccncc2)[C@H](C)CN([C@@H](C)CO)C(=O)c2cc(NC(=O)c3ccccc3)ccc2O1	active
Cc1ccccc1[C@@H](c1ncccc1C)N(C)C(=O)C1CCN(CCOc2ccc(Cl)cc2Cl)CC1	active
Cc1noc(C)c1S(=O)(=O)N(C)C[C@H]1OCCCC[C@@H](C)Oc2ccc(NS(C)(=O)=O)cc2C(=O)N([C@@H](C)CO)C[C@@H]1C	inactive
C[C@@H]1CN([C@H](C)CO)C(=O)Cc2cc(NC(=O)C3CCCCC3)ccc2O[C@@H]1CN(C)Cc1ccc(Oc2ccccc2)cc1	active
CC[C@@H]1COCCC(=O)N1	inactive
NCCCCCNC(=O)[C@H]1C[C@H]2C(=O)NCC(=O)N2[C@H]1c1cccc(OCCO)c1	inactive
CCC[C@@H](O)C#Cc1cnc2c(c1)C(=O)N([C@H](C)CO)C[C@H](C)[C@H](CN(C)S(C)(=O)=O)O2	inactive
